Source: PubChem BioAssay
In the library only some 14% were active in any assay of this set; here they are far more common.
Pf growth 48h = Primary qHTS for delayed death inhibitors of the malarial parasite plastid, 48 hour incubation. hit rate 5.9% among 310,000. Potency, µM (top dose mostly 28.7 µM), without a hit: top-dose activity change, negative = inhibition, hits mostly inhibitors. P. falciparum luciferase growth in erythrocytes, 48 h; further: potency means the concentration at half of the fitted maximal effect
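Growth was read as firefly luciferase luminescence after a 48 h, 37 C, 5% CO2 exposure of compounds to reporter-bearing P. falciparum cultures (0.1% parasitemia, 2% hematocrit final) in Albumax-supplemented RPMI 1640.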
Pf growth 96h = Primary qHTS for delayed death inhibitors of the malarial parasite plastid, 96 hour incubation. AID 504834, 2011. Potency, µM (series often up to 28.7 µM), for the others: at the highest dose activity change, negative = inhibition, hits mostly inhibitors. P. falciparum luciferase reporter growth, 96 h. hit rate 6.9% among 320,000; further: potency means the concentration at half of the fitted maximal effect
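Erythrocytes infected with luciferase-expressing P. falciparum were dispensed at 2% hematocrit and 0.05% parasitemia (final), then incubated with compounds 96 hours at 37 C in 5% CO2. Luminescence after detection reagent addition reported growth.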
Giardia FBPA inh-1 = qHTS Assay for Inhibitors of Fructose-1,6-bisphosphate Aldolase from Giardia Lamblia | hit rate 0.71% among 290,000 | Potency, µM (titrated, usually from 59.6 µM), for the others: top-dose activity, negative = inhibition, hits mostly inhibitors | AID 2451, 2010 | purified Giardia FBPA; further: potency means the concentration at half of the fitted maximal effect; nearly all actives have a fitted effect of over 55% in size
Target sequence (A8B2U2 whole entry, looked up): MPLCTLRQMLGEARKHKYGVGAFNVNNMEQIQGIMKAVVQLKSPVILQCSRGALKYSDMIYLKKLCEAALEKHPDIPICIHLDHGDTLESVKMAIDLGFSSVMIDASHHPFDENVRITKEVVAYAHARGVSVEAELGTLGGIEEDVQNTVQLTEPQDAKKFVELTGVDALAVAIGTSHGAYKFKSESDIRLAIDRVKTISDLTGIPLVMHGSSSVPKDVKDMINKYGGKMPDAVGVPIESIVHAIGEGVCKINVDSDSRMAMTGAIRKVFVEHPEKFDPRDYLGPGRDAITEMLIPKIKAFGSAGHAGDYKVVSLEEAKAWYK
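Giardia FBPA (40 nM reagent) was preincubated 10 min at RT with compound (up to 57.5 uM final), then substrate plus GAPDH/TPI/NAD/arsenate coupling system with diaphorase/resazurin was added; resorufin fluorescence (525/598 nm) was read after 20 min.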
HCMV inh = qHTS Assay for inhibitors of the human cytomegalovirus (HCMV); HFF cells, HCMV-luciferase reporter, 72 h; hits give low values; activity change, negative = inhibition, % at 57.5 µM; hit rate 4.5% among 410,000; AID 1259415, 2018; in the data active means activity change below about -60%; inconclusive means no clear call, values can overlap the other calls; inactive means above about -39%
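Cell-based, HFFs, 1000 cells/well, 16 h 37C; cpds in DMSO + HCMV-luc, MOI 1 PFU/cell; 72 h 37C; OneGlo luminescence after 5 min RT; norm. to buffer vs Salinomycin 10uM.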
Sm TGR block = qHTS Assay for the Inhibitors of Schistosoma Mansoni Peroxiredoxins. Schistosoma mansoni thioredoxin glutathione reductase (TGR), Q962Y6. purified TGR, DTNB reduction, TNB absorbance 405 nm. Potency, µM (doses to about 114 µM), inactives show top-dose activity change, negative = inhibition, hits mostly inhibitors. hit rate 3% among 360,000; further: potency means the concentration at half of the fitted maximal effect; nearly all actives have a fitted effect of over 60% in size
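TGR 20 nM + NADPH 100 uM (dispensed conc.), cpd preinc 15 min RT; start with NADPH (500 uM addition) then DTNB (15 mM addition). Kinetic TNB absorbance, 405 nm filter. Four-parameter Hill fit across titration.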
Giardia growth = qHTS Assay for Inhibitors of Fructose-1,6-bisphosphate Aldolase from Giardia Lamblia: Giardia lamblia growth inhibition | shares compounds with Giardia FBPA inh-1 | Giardia lamblia trophozoite growth inhibition | Potency, µM (doses to about 57.5 µM), for the others: at the highest dose activity change, negative = inhibition, most hits filed as inhibitors | hit rate 5% among 1,500 | AID 2785, 2010;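 further: potency means the concentration at half of the fitted maximal effect; trophozoites exposed to compound for 48 h at 37 °C; nearly all actives have a fitted effect of over 70% in size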
Mammal cell tox = qHTS Assay for Inhibitors of Fructose-1,6-bisphosphate Aldolase from Giardia Lamblia: Mammalian cellular toxicity | hit rate 4% among 1,500 | mammalian cell viability counter-screen, qHTS | shares compounds with Giardia FBPA inh-1 | AID 2786, 2010 | Potency, µM (titrated, usually from 57.5 µM), inactives show at the highest dose viability change, negative = toxicity, actives largely listed as inhibitors;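 further: Chinese hamster ovary cells used as mammalian cytotoxicity surrogate; viability measured as cellular ATP by luminescence; potency means the concentration at half of the fitted maximal effect; compound exposure lasted 48 h before reading; nearly all actives have a fitted effect of over 60% in size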
Giardia FBPA inh-2 = qHTS Assay for Inhibitors of Fructose-1,6-bisphosphate Aldolase from Giardia Lamblia: Primary screen confirmation | hit rate 5% among 1,500 | shares compounds with Giardia FBPA inh-1 | purified Giardia aldolase enzyme activity, qHTS | AID 2787, 2010 | Potency, µM (doses to about 57.5 µM), for inactives: at the highest dose activity change, negative = inhibition, actives largely listed as inhibitors; further: potency means the concentration at half of the fitted maximal effect; nearly all actives have a fitted effect of over 45% in size
Rabbit aldolase = qHTS Assay for Inhibitors of Fructose-1,6-bisphosphate Aldolase from Giardia Lamblia: Rabbit FBPA Selectivity; shares compounds with Giardia FBPA inh-1; Rabbit muscle FBPA enzyme inhibition, selectivity counter-screen; Potency, µM (series often up to 57.5 µM), without a hit: at the highest dose activity, negative = inhibition, usual class: inhibitors; hit rate 4% among 1,500; further: potency means the concentration at half of the fitted maximal effect; nearly all actives have a fitted effect of over 60% in size
Target sequence (P00883 whole entry, looked up): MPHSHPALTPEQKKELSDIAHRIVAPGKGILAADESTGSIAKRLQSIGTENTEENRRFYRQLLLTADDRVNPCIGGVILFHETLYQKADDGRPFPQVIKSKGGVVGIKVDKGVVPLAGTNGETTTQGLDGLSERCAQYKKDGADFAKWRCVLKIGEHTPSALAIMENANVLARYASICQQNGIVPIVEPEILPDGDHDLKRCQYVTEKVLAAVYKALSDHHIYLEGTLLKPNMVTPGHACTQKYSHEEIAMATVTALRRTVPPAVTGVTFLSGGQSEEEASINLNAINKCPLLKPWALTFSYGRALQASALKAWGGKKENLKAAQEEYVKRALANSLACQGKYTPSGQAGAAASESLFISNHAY
GAPDH counter = qHTS Assay for Inhibitors of Fructose-1,6-bisphosphate Aldolase from Giardia Lamblia: Coupling assay counterscreen confirmation; shares compounds with Giardia FBPA inh-1; GAPDH coupling enzyme counterscreen, biochemical, qHTS; Potency, µM (highest dose often 57.5 µM), for inactives: at the top dose activity change, negative = inhibition, usual class: inhibitors; hit rate 6% among 1,500; further: potency means the concentration at half of the fitted maximal effect; nearly all actives have a fitted effect of over 55% in size
Starred values were filed as active, the others as inactive; ? = inconclusive; . = no result shown; [ ] = another dose, or the depositor's remark. Unless noted, the call rests on the fitted dose curve; in most records, active means well fitted curve in the direction sought with a large enough effect; inconclusive means small, poorly fitted or top-dose-only effect, or another doubt; inactive means no such curve, though single readings can be large; an effect the other way counts as inactive or inconclusive. On the % scale 0 is the no-effect control and ±100 the full control effect.

SMILES	Pf growth 48h	Pf growth 96h	Giardia FBPA inh-1	HCMV inh	Sm TGR block	Giardia growth	Mammal cell tox	Giardia FBPA inh-2	Rabbit aldolase	GAPDH counter
CCC(CCC(C)C1CCC2C3CC=C4CC(OC(C)=O)CC[C@@]4(C)C3CC[C@@]12C)C(C)C (some centres undefined)	.	.	3%	.	.	.	.	.	.	.
NC(=O)c1ccc(/C=N/O)nc1	3%	-25%	18µM*	-10	13%	?	3%	3%	6%	2%
Clc1ccc(C(OCCN2CCCCC2)c2ccccc2)cc1 (centres undefined)	?	?	0%	20	-1%	.	.	.	.	.
O=[N+]([O-])c1ccc2oc(C(O)c3cccc(Cl)c3)cc2c1 (centres undefined)	?	?	18%	-40	1%	.	.	.	.	.
CCCn1nnc(NC(=S)NC(=O)C(C)(C)C)n1	11%	38%	5.6µM*	?	-24%	-4%[38.3 µM]	-7%	-1%	-4%	-5%
N#CC(C#N)=C(C#N)c1ccc(Nc2ccccc2)cc1	13%	12µM*	22µM*	28	2.8µM*	?	-8%	-17%	-8%	-18%
COc1ccc(S(=O)(=O)Nc2cc(C)nn2-c2ccccc2)cc1	.	34%	12%	5	0%	.	.	.	.	.
O=C(N[C@H](Cc1ccccc1)C(O)c1nc2ccccc2[nH]1)c1cccc2ccccc12 (some centres undefined)	.	.	.	-12	.	.	.	.	.	.
CNC(=S)N/N=C/c1ccccc1OCC(=O)O	3%	2%	20µM*	-17	1%	?	-2%	-8%	-1%	-7%
CC(=O)Nc1ccc(NC(=O)c2ccc(-c3ccc([N+](=O)[O-])cc3)o2)cc1	-5%	12%	2%	15	-14%	.	.	.	.	.
O=C1CSC(=S)N1N1C(=O)c2cccc([N+](=O)[O-])c2C1=O	-3%	16%	18µM*	.	?	?	5%	4%	11%	11%
COCc1nnc(NC(=O)c2ccc(S(=O)(=O)N3CCOCC3)cc2)o1	?	?	22µM*	21	3%	?	-3%	4%	18%	5%
O=c1[nH]c2ccccc2nc1/C=C/c1ccc(Cl)cc1	239%	36%	5%	17	2%	.	.	.	.	.
O=S(=O)(c1ccccc1)N1CCN=C1SCc1cccnc1	29%	14%	?	-40	-12%	.	.	.	.	.
O=C(O)c1[nH]c(=O)[nH]c(=O)c1F	0.012µM*	0.0033µM*	20µM*	-32	0%	27%	-6%	5%	6%	10%
Cc1cc(C)cc(NCc2cc3c(cc2[N+](=O)[O-])OCO3)c1	-26%	?	-13%	4	4%	.	.	.	.	.
Cc1cccc(OCc2nnc(SCC(=O)N3CCCC3)o2)c1	11%	53%	7%	-4	7%	.	.	.	.	.
COCCOC(=O)c1c(N)n(Cc2ccco2)c2nc3ccccc3nc12	-4%	-27%	7.1µM*	17	6%	-5%[38.3 µM]	7%	-11%	-6%	-9%
Cc1nnc(NC(=O)c2ccc(S(=O)(=O)N3CCc4ccccc4C3)cc2)o1	-8%	-27%	18µM*	-39	11%	?	1%	-7%	7%	6%
CC(=O)Oc1ccc2c(c1OC(C)=O)OCC1(O)Cc3c(cc(OC(C)=O)c(OC(C)=O)c3OC(C)=O)C21 (centres undefined)	.	.	-2%	.	.	.	.	.	.	.
Cc1ccc(Cn2cc(S(=O)(=O)c3cccc(Cl)c3)c(=O)c3cc(F)c(N4CCCCC4)cc32)cc1	.	.	.	?	0%	.	.	.	.	.
CC(=O)Nc1cccc(NS(=O)(=O)c2ccc3c(c2)CCC(=O)N3)c1	.	.	.	-27	.	.	.	.	.	.
COc1cc(CNn2cn[nH]c2=S)ccc1OCC(=O)NC(C)(C)C	1%	3%	10µM*	-7	-2%	?	-1%	3%	-1%	13%
COc1cc(C(=O)O/N=C2\C=CC(=O)C=C2C)cc(OC)c1OC	32%	31%	4µM*	?	3.2µM*	-13%[38.3 µM]	?	28µM*	32µM*	32µM*
COc1ccc(NC(=O)Nc2ccc(C(=O)N3CCOCC3)cc2)cc1	10%	?	0%	2	3%	.	.	.	.	.
SMILES	Pf growth 48h	Pf growth 96h	Giardia FBPA inh-1	HCMV inh	Sm TGR block	Giardia growth	Mammal cell tox	Giardia FBPA inh-2	Rabbit aldolase	GAPDH counter
CCCCc1nnc(NC(=O)CSCc2cc(=O)n3cc(C)sc3n2)s1	-8%	?	4µM*	-38	-3%	7%[38.3 µM]	?	?	19%	-5%
CN(C)S(=O)(=O)c1ccc(C(=O)Nc2nnc(-c3ccco3)o2)cc1	?	?	6.3µM*	10	0%	8%[38.3 µM]	-17%	2%	1%	-8%
C/C(CC(=O)Nc1ccc(Cl)cc1C(F)(F)F)=N\NC(N)=S	8%	-15%	20µM*	-36	1%	3%[10.4 µM]	12%	17%	9%	14%
O=C(c1cc(C(F)(F)F)cc(C(F)(F)F)c1)N1CCC[C@@]2(CCN(c3ccccc3)C2)C1	.	.	0%	.	.	.	.	.	.	.
OC[C@@H]1CN(Cc2ccc3c(c2)OCO3)C[C@H](n2cnc3c(N4CCOCC4)ncnc32)O1	.	.	.	69	.	.	.	.	.	.
CN1CCc2c(sc(/N=C/c3c[nH]c4ccccc34)c2C#N)C1	?	?	18µM*	208	0%	14%[10.4 µM]	-16%	-25%	-19%	?
NC(=S)N/N=C/c1ncc(C(F)(F)F)cc1Cl	1.5µM*	3.3µM*	6.3µM*	.	14%	3%[10.4 µM]	?	-18%	4%	?
